# Test results taken from paper PMC7862700, “An all-to-all approach to the identification of sequence-specific readers for epigenetic DNA modifications on cytosine”.
# Tests used:
# Experiment in all cases: DAPPL (digital affinity profiling via proximity ligation, sequencing); 10 mM Tris-HCl pH 7.5, 50 mM NaCl, 1 mM DTT, 4% glycerol, room temperature, 30 min; GST-TFs on glutathione beads, 16-mer random dsDNA library, 0.1% formaldehyde crosslink after washing; high values mean tight binding
# FEV = target: T1, FEV (Homo sapiens, UniProt Q99581 1-238); conditions: protein: recombinant; tags: N-terminal GST; dsDNA, one strand shown
# T1 sequence: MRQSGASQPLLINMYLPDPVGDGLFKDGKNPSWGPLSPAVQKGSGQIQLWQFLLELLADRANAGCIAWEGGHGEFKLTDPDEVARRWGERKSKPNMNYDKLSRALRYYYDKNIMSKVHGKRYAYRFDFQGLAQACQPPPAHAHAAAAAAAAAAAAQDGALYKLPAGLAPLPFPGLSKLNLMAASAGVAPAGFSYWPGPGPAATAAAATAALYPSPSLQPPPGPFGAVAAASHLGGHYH
# In short: (§1)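 Human transcription factors were made in yeast as GST fusions, captured on glutathione beads and barcoded with DNA. With a tag-only sample included, the pool was incubated with 200 nmole of a random double-stranded 16-mer DNA library in Tris/NaCl/DTT/glycerol buffer at room temperature for 30 min, then crosslinked with 0.1% formaldehyde after washing, ligated by proximity, amplified and sequenced. For binding signal, each hexamer's read frequency for a factor is divided by its frequency for the tag-only sample.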
# ETV5 = ETV5 (Homo sapiens, UniProt P41161 1-510); conditions: protein: recombinant; tags: N-terminal GST; dsDNA, one strand shown
# In short: as §1
# HSF1 = HSF1 (Homo sapiens, UniProt Q00613 1-529); conditions: protein: recombinant; tags: N-terminal GST; chain copies: 3; dsDNA, one strand shown
# In short: as §1
# SPIC = target: T2, SPIC (Homo sapiens, UniProt Q8N5J4 1-248); conditions: protein: recombinant; tags: N-terminal GST; dsDNA, one strand shown
# T2 sequence: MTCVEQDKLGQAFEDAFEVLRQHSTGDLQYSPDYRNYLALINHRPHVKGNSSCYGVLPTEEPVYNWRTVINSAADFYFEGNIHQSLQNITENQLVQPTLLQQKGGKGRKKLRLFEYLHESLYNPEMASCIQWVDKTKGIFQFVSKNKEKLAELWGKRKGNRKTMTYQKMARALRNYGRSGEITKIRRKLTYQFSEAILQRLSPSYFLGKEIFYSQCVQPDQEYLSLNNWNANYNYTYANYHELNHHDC
# In short: as §1
# ELF4 = ELF4 (Homo sapiens, UniProt Q99607 1-663); conditions: protein: recombinant; tags: N-terminal GST; dsDNA, one strand shown
# In short: as §1
# ELK4 = target: T3, ELK4 (Homo sapiens, UniProt P28324-2 1-405); conditions: protein: recombinant; tags: N-terminal GST; dsDNA, one strand shown
# T3 sequence: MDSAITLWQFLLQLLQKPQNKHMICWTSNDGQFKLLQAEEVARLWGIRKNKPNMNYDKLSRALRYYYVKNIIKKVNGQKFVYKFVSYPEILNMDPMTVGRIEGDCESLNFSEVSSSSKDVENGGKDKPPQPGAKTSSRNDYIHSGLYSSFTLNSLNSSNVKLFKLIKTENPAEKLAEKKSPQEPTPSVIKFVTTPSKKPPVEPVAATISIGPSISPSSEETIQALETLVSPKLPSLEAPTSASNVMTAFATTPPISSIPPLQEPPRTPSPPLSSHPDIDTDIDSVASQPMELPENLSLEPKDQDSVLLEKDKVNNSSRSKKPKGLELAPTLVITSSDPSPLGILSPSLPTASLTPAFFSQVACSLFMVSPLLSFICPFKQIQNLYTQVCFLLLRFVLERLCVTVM
# In short: as §1
# ETV2 = target: T4, ETV2 (Homo sapiens, UniProt O00321 1-342); conditions: protein: recombinant; tags: N-terminal GST; dsDNA, one strand shown
# T4 sequence: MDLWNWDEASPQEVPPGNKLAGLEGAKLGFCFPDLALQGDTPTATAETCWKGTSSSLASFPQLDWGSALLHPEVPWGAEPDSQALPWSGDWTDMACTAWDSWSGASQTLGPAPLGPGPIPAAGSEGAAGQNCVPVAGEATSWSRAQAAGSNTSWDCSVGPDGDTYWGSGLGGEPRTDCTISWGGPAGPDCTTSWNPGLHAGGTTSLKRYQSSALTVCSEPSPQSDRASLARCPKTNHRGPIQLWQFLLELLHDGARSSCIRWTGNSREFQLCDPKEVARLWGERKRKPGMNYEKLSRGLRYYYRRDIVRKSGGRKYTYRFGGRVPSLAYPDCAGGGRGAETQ
# In short: as §1
# ELF3 = target: T5, ELF3 (Homo sapiens, UniProt P78545 1-371); conditions: protein: recombinant; tags: N-terminal GST; dsDNA, one strand shown
# T5 sequence: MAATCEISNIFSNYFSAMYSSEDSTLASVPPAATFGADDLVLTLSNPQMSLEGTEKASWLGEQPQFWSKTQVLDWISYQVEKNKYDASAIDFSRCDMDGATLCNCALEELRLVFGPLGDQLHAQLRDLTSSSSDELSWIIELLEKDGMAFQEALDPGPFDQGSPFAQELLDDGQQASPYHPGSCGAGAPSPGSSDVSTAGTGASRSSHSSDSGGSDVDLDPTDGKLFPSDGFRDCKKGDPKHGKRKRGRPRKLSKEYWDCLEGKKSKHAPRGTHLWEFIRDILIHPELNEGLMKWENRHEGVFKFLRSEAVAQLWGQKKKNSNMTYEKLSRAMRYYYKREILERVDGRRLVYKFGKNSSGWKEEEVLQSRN
# In short: as §1
# CRX = CRX (Homo sapiens, UniProt O43186 1-299); conditions: protein: recombinant; tags: N-terminal GST; dsDNA, one strand shown
# In short: as §1
# ETV1 = ETV1 (Homo sapiens, UniProt P50549 1-477); conditions: protein: recombinant; tags: N-terminal GST; dsDNA, one strand shown
# In short: as §1
# ERF = target: T6, ERF (Homo sapiens, UniProt P50548 1-548); conditions: protein: recombinant; tags: N-terminal GST; dsDNA, one strand shown
# T6 sequence: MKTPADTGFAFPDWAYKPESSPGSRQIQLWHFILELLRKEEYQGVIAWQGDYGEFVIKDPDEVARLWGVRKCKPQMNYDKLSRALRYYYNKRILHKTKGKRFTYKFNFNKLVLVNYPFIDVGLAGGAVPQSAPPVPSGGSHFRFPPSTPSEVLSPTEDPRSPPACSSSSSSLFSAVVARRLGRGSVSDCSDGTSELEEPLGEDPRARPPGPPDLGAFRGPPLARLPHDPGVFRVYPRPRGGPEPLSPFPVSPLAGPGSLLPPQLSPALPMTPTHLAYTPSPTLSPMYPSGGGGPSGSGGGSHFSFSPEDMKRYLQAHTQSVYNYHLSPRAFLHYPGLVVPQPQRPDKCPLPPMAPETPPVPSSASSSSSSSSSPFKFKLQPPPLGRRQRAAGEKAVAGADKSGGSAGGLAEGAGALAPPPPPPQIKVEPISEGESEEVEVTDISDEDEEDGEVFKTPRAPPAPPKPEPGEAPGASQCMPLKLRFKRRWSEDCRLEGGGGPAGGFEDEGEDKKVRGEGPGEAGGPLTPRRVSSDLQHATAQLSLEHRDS
# In short: as §1
# ETV3L = target: T7, ETV3L (Homo sapiens, UniProt Q6ZN32 1-361); conditions: protein: recombinant; tags: N-terminal GST; dsDNA, one strand shown
# T7 sequence: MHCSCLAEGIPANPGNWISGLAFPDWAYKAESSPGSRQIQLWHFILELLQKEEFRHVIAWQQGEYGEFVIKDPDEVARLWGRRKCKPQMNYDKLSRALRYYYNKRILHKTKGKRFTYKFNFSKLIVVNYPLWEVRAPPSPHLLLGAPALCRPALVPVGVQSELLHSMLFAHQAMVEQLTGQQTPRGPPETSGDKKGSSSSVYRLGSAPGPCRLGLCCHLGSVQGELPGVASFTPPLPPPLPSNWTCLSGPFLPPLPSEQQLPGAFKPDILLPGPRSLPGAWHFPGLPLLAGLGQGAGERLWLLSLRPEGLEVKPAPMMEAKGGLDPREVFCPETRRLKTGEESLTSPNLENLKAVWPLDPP
# In short: as §1
# ETS2 = target: T8, ETS2 (Homo sapiens, UniProt P15036 1-469); conditions: protein: recombinant; tags: N-terminal GST; dsDNA, one strand shown
# T8 sequence: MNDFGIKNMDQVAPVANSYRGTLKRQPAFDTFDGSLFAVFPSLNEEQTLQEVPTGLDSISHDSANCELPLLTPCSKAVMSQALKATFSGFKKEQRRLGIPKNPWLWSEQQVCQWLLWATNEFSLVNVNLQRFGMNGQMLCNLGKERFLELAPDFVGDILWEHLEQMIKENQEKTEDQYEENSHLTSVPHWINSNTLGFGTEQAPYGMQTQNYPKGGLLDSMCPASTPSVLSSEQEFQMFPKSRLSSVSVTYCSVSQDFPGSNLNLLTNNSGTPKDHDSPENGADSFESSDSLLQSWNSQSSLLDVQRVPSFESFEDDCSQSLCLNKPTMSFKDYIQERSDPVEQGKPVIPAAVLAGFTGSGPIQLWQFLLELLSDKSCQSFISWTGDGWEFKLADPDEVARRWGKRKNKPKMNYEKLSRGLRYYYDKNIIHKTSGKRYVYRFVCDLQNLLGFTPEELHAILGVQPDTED
# In short: as §1
# SPDEF = target: T9, SPDEF (Homo sapiens, UniProt O95238 1-335); conditions: protein: recombinant; tags: N-terminal GST; dsDNA, one strand shown
# T9 sequence: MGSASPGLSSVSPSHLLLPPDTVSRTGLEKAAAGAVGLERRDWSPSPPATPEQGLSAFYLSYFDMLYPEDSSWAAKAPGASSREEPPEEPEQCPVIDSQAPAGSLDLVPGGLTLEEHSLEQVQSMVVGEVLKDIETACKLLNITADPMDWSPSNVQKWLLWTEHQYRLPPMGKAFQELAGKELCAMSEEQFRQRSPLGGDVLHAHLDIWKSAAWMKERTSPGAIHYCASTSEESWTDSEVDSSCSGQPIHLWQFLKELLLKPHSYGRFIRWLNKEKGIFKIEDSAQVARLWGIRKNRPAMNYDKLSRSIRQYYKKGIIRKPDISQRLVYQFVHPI
# In short: as §1
# ETV7 = target: T10, ETV7 (Homo sapiens, UniProt Q9Y603 1-341); conditions: protein: recombinant; tags: N-terminal GST; dsDNA, one strand shown
# T10 sequence: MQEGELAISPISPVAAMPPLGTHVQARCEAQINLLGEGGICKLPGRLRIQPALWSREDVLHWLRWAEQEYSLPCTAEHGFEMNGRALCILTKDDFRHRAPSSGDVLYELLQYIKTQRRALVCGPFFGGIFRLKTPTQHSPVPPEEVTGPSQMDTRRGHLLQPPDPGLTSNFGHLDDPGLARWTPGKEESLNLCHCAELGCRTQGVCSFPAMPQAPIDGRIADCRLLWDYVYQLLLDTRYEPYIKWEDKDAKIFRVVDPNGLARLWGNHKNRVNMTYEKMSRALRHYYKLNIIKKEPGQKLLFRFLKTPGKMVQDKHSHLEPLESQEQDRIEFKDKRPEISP
# In short: as §1
# ELF5 = target: T11, ELF5 (Homo sapiens, UniProt Q9UKW6-2 1-255); conditions: protein: recombinant; tags: N-terminal GST; dsDNA, one strand shown
# T11 sequence: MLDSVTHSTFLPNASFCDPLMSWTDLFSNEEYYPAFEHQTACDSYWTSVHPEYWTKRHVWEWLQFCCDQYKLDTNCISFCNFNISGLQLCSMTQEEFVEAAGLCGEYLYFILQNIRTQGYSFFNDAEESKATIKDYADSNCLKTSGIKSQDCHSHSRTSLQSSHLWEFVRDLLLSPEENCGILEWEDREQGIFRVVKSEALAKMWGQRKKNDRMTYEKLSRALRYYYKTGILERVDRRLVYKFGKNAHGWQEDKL
# In short: as §1
# ETV3 = target: T12, ETV3 (Homo sapiens, UniProt P41162-2 1-143); conditions: protein: recombinant; tags: N-terminal GST; dsDNA, one strand shown
# T12 sequence: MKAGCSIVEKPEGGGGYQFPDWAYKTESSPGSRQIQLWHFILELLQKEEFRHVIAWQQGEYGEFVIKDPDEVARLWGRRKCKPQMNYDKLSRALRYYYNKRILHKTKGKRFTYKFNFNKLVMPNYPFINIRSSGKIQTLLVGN
# In short: as §1
# ETV6 = ETV6 (Homo sapiens, UniProt P41212 1-452); conditions: protein: recombinant; tags: N-terminal GST; dsDNA, one strand shown
# In short: as §1
# Chain of HSF1 (Q00613 whole entry): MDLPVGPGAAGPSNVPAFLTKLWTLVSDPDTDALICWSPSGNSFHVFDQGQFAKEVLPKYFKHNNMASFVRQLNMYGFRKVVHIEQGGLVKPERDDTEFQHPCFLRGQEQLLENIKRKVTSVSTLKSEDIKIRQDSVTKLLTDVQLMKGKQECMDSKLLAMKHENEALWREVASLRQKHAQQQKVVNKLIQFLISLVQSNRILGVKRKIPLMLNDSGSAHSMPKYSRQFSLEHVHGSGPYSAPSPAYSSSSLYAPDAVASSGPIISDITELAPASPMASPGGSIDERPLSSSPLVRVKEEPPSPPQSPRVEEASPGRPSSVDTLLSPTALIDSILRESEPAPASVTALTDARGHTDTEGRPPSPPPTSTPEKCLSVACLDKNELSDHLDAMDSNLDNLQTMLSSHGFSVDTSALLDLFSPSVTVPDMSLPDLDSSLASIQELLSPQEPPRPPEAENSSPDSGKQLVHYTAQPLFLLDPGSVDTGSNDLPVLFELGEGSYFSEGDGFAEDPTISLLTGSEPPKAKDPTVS
# Chain of ETV1 (P50549 whole entry): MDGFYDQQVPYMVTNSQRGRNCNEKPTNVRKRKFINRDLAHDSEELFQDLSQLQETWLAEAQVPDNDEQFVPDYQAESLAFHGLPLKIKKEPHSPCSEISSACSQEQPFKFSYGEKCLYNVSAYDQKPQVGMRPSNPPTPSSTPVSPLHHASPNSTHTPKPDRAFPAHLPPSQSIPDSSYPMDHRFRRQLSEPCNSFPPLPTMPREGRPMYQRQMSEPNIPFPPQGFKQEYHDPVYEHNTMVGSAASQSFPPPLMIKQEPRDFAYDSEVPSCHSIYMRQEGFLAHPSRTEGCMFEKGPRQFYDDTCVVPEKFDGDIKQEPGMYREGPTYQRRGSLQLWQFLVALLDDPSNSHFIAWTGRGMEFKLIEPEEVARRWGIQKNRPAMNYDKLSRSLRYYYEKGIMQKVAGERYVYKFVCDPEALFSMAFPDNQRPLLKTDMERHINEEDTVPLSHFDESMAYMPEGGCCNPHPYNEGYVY
# Chain of CRX (O43186 whole entry): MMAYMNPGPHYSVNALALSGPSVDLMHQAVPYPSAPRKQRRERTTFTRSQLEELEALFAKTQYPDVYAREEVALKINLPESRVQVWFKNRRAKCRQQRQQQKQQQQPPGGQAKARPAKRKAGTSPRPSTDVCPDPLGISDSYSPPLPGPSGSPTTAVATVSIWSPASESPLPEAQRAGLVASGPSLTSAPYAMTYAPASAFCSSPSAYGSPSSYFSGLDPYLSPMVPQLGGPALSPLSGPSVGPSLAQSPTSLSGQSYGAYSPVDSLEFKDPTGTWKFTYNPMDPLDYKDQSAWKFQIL
# Chain of ELF4 (Q99607 whole entry): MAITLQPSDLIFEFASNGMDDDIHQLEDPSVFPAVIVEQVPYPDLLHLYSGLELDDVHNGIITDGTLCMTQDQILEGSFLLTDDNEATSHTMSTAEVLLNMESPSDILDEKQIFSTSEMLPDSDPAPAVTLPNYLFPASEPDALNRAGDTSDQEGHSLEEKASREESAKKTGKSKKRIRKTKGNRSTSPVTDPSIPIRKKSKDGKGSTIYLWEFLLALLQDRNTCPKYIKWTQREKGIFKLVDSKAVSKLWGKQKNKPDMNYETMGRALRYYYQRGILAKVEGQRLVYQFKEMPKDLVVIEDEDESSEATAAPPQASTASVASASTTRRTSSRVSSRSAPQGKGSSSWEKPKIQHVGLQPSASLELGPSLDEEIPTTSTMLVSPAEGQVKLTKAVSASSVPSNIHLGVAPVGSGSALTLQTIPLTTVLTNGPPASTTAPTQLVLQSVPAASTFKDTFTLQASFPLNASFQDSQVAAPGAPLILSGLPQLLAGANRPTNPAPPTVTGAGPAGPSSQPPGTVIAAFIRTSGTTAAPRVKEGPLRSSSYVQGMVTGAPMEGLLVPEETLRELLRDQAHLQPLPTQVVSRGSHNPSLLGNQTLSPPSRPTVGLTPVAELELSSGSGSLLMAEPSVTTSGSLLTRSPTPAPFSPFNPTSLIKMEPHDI
# Chain of ETV5 (P41161 whole entry): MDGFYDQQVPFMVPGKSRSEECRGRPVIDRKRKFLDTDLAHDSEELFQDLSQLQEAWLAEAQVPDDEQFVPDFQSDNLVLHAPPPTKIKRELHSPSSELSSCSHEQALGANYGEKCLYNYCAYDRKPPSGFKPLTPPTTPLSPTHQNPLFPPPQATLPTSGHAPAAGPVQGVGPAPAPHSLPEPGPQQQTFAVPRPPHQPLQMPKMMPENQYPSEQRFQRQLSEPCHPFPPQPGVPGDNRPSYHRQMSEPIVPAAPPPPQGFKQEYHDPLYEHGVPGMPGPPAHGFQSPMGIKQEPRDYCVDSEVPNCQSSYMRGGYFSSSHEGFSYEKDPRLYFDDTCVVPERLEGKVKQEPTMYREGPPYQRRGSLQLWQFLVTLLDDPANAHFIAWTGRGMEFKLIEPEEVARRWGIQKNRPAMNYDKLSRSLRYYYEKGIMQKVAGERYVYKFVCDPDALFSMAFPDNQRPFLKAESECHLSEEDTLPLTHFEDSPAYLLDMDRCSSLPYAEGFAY
# Chain of ETV6 (P41212 whole entry): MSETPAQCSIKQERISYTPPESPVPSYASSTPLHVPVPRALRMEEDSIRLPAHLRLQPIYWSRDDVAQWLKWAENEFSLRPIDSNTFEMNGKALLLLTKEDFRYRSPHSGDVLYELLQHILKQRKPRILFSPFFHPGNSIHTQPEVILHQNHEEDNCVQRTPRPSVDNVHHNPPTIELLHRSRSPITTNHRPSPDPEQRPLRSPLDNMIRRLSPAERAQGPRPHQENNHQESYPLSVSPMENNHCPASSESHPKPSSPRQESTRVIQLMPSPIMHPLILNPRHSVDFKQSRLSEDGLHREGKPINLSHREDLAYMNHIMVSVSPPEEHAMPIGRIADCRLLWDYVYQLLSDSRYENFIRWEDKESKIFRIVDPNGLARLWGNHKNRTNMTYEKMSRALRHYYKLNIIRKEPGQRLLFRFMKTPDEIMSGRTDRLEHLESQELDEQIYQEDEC
sequence,measurement,setting,value
GATCTC,binding signal,FEV,"1.2 fold enrichment (6-mer frequency, TF over GST control)"
same,binding signal,ETV5,"1.27 fold enrichment (6-mer frequency, TF over GST control)"
same,binding signal,HSF1,"1.42 fold enrichment (6-mer frequency, TF over GST control)"
same,binding signal,SPIC,"1.26 fold enrichment (6-mer frequency, TF over GST control)"
same,binding signal,ELF4,"1.3 fold enrichment (6-mer frequency, TF over GST control)"
same,binding signal,ELK4,"1.22 fold enrichment (6-mer frequency, TF over GST control)"
same,binding signal,ETV2,"1.3 fold enrichment (6-mer frequency, TF over GST control)"
same,binding signal,ELF3,"1.23 fold enrichment (6-mer frequency, TF over GST control)"
same,binding signal,CRX,"1.46 fold enrichment (6-mer frequency, TF over GST control)"
same,binding signal,ETV1,"1.35 fold enrichment (6-mer frequency, TF over GST control)"
same,binding signal,ERF,"1.22 fold enrichment (6-mer frequency, TF over GST control)"
same,binding signal,ETV3L,"1.25 fold enrichment (6-mer frequency, TF over GST control)"
same,binding signal,ETS2,"1.31 fold enrichment (6-mer frequency, TF over GST control)"
same,binding signal,SPDEF,"1.42 fold enrichment (6-mer frequency, TF over GST control)"
same,binding signal,ETV7,"1.29 fold enrichment (6-mer frequency, TF over GST control)"
same,binding signal,ELF5,"1.21 fold enrichment (6-mer frequency, TF over GST control)"
same,binding signal,ETV3,"1.29 fold enrichment (6-mer frequency, TF over GST control)"
same,binding signal,ETV6,"1.15 fold enrichment (6-mer frequency, TF over GST control)"
